Results filed as inconclusive are left out. A call without a number means that no potency is given here. Activity calls are given as the source filed them. The call rests on the fitted dose curve; in most records, active means well fitted inhibition curve with a large enough effect; inconclusive means small, poorly fitted or top-dose-only effect; inactive means flat fitted curve, though single readings scatter. Where a SMILES comes first, the peptide text is derived from it. The star is where a group is joined. AFC = O=c1cc(C(F)(F)F)c2ccc(N*)cc2o1
target: Calcium and integrin-binding protein 1 (Homo sapiens) (UniProt Q99828); assay: Primary qHTS for Identification of Calcium Integrin Binding Protein 1 (CIB1) Competitor (AID 1508620); conditions: CIB1-GST / FITC-alphaIIb peptide fluorescence polarization; series mostly up to 57.7 µM;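 further: GST tagged CIB1 binding a fluorescein labelled alphaIIb integrin peptide tracer; top concentration of the series differs between compounds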
Sequence (Q99828 whole entry, looked up): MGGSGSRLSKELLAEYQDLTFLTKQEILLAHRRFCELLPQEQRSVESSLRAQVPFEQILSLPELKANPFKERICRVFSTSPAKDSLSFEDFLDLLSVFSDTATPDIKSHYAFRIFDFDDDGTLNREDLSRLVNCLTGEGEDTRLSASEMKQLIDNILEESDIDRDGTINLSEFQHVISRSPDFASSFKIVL
Summary of the method: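 CIB1-GST (1 uM final) and compound incubated 15 min at room temperature before adding FITC-alphaIIb peptide tracer (100 nM final). Competition for binding read by fluorescence polarization (ex 480, em 540) after another 15 min at room temperature.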

SMILES | Potency | activity change, negative = inhibition
COc1cc(C)c(C(=O)O[C@H]2[C@@H](O)[C@H](n3ccc(=O)[nH]c3=O)O[C@@H]2CO)c(OC)c1 | inactive | 
C=C1CC2C3(C)C(O)CC(=O)C(C)(C)C3C(OC(C)=O)C(OC(C)=O)C2(C)C2C(=O)OC(C)(C(=O)OC)C(=O)C12C (stereo not drawn) | inactive | 
CC(C)CNC(=O)/C=C/CCCCc1ccc2c(c1)OCO2 | inactive | 
CCOc1ccc(-c2ccc(Cn3c(CC(C)(C)C(=O)O)c(SC(C)(C)C)c4cc(OCc5ccc(C)cn5)ccc43)cc2)cn1 | inactive | 
CCOc1cc2ncc(C#N)c(Nc3ccc(OCc4ccccn4)c(Cl)c3)c2cc1NC(=O)/C=C/CN(C)C | inactive | 
OC[C@H]1O[C@@H](Oc2cc(O)cc(-c3cc4ccc(O)cc4o3)c2)[C@H](O)[C@@H](O)[C@@H]1O | inactive | 
COc1ccccc1[C@@H]1C2=C(CC(C)(C)CC2=O)Nc2n[nH]c(C(F)(F)F)c21 | inactive | 
C=C1CC2C3(C)C(OC(C)=O)CC(=O)OC(C)(C)C3C(O)C(OC(C)=O)C2(C)C2C(=O)OC(C)C(=O)C12C (stereo not drawn) | inactive | 
O=C(O)CCc1cc2ccoc2cc1O[C@@H]1O[C@H](CO[C@@H]2OC[C@](O)(CO)[C@H]2O)[C@@H](O)[C@H](O)[C@H]1O | inactive | 
COc1ccc(/C=C/C(=O)O[C@H]2[C@@H]3C=CO[C@@H](O[C@@H]4O[C@H](CO)[C@@H](O)[C@H](O)[C@H]4O)[C@@H]3[C@@]3(CO)O[C@@H]23)cc1O | inactive | 
CC(=O)N[C@@H](CC(C)C)C(=O)N[C@@H](CCC(=O)O)C(=O)N[C@@H](CCC(=O)O)C(=O)N[C@@H](CC(=O)O)C(=O)Nc1ccc2c(C(F)(F)F)cc(=O)oc2c1 (Ac-LEED-{AFC}) | inactive | 
C[C@@H]1O[C@@H](O[C@H]2[C@H](O[C@H]3CC[C@@]4(C)C(CC[C@]5(C)C4CC=C4C6CC(C)(C)CC[C@]6(C(=O)O[C@@H]6O[C@H](CO[C@@H]7O[C@H](CO)[C@@H](O[C@@H]8O[C@@H](C)[C@H](O)[C@@H](O)[C@H]8O)[C@H](O)[C@H]7O)[C@@H](O)[C@H](O)[C@H]6O)CC[C@]45C)[C@]3(C)CO)OC[C@H](O)[C@@H]2O)[C@H](O)[C@H](O)[C@H]1O (stereo partly drawn) |  | 2.74% [at 12.4 µM] (inactive)
C=C1C[C@]23C[C@H]1CC[C@H]2[C@]1(C)CCC[C@@]2(CO)C(=O)O[C@H]([C@H]21)[C@@H]3O | inactive | 
CC1=C(C)C(=O)OC(C(C)C2C(O)CC3C4C5OC5C5(O)CC(OC6OC(CO)C(O)C(O)C6O)CC(O)C5(C)C4CCC32C)C1 (stereo not drawn) | inactive | 
COC1=CC(=O)C[C@@H](C)[C@]12Oc1cc(OC)cc(OC)c1C2=O | inactive | 
C=C1CC[C@@H]2[C@](C)(CC[C@H](O)[C@@]2(C)CCC=C(C)C)[C@@H]1Cc1c[nH]c2ccccc12 | inactive | 
CC(=O)OCC(=O)O[C@@H]1[C@H]2[C@@H](OC(=O)c3ccccc3)[C@@H](C)C[C@]2(O)[C@H](OC(C)=O)C2(C)[C@H]3CC(C)(C)C(=O)[C@@H]3CC1(OC(C)=O)[C@@H]2OC(C)=O (stereo partly drawn) | inactive | 
CCc1nc(C(N)=O)c(Nc2ccc(N3CCC(N4CCN(C)CC4)CC3)c(OC)c2)nc1NC1CCOCC1 | inactive | 
COc1ncc(-c2ccc3c(Nc4cc(Oc5cc(F)cc(F)c5)cc(C(=O)O)c4)c(S(=O)(=O)NC4CC4)cnc3c2)c(OC)n1 | inactive | 
C=C(C)[C@@H]1CC[C@](C)(O)[C@@H](OC(=O)c2ccccc2)C1 | inactive | 
CN1C(=O)c2ccccc2-n2c(nc3ccccc3c2=O)[C@@]12O[C@H]2c1ccccc1 | inactive | 
C=C1CC23CC1(O)CCC2C1=CC2OC(=O)C(C)(C2O)C1C3C(=O)O (stereo not drawn) | inactive | 
CC(/C=C/C1(O)C(C)(C)CC(O)CC1(C)O)OC1OC(CO)C(O)C(O)C1O (stereo not drawn) | inactive | 
CC12CCC3C(C)(C)C(O)CCC3(C)C1Cc1c(oc(C(=O)O)cc1=O)O2 (stereo not drawn) | inactive | 
COc1ccc2c(c1)OC[C@]1(O)c3cc4c(cc3O[C@H]21)OCO4 | inactive | 
C=CC(C)(O)CO[C@@H]1O[C@H](CO)[C@@H](O)[C@H](O)[C@H]1O (stereo partly drawn) | inactive | 
O=C(/C=C/c1ccc(O)c(O)c1)OCc1ccccc1O[C@@H]1O[C@H](CO)[C@@H](O)[C@H](O)[C@H]1O | inactive | 
Cn1ccnc1CCOC(c1cc2nccc(C(=O)O)c2[nH]1)c1ccccc1Cl (stereo not drawn) | inactive | 
